Shown are actives, neighbours in structure and some others; about 10% of the full set was active somewhere.
Lmaj promast = inhibitors of Leishmania major promastigote growth; AID 1063; hit rate 9% among 200,000; inhibition, % at 10 µM; Leishmania major promastigotes, resazurin fluorescence viability; in the data active means inhibition above about 50%;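 further: promastigotes grown with compound for 44 hours at 28 °C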
p97 inhibitor = inhibitors of human p97 ATPase; inhibition, % at 8 µM; AID 1481; recombinant p97 ATPase, Kinase-Glo ATP luminescence, 3 h; P55072; hit rate 0.42% among 220,000; in the data active means inhibition above about 15%;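 further: 0% = DMSO vehicle and 100% = wells lacking enzyme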
PTEN del growth = growth suppressors of cells with PTEN tumor suppressor deletion | HCT116 PTEN-null viability, CellTiter-Glo, 60 h; hits give low values | viability, % at 10 µM | hit rate 1.2% among 140,000 | AID 827;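 active means viability at or below a set limit, 4 SD under the median of all tested compounds, cut at about 3.7% in these data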;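 further: PTEN knockout HCT116 line with beta catenin targeted HCT116 as companion control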
INS promoter inh = TRM-6 insulin promoter activity inhibition; hit rate 0.9% among 130,000; TRM-6 cells (human fetal islet line), insulin promoter-eGFP reporter, imaging; reporter expression induced with tamoxifen; inhibition, % at 2 µM; AID 1273;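 active means inhibition above the mean plus 3 SD, with well images judged a real hit on visual review, cut at about 60% in these data, passing the limit was not always enough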
bCat KO growth = beta-catenin-lacking colon tumor cell growth suppression; HCT116 beta-catenin knockout viability, CellTiter-Glo, 60 h; hits give low values; hit rate 1.5% among 140,000; AID 818; viability, % at 10 µM;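 active means viability at or under a set limit, the compound median less 4 SD, cut at about 6% in these data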;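 further: 0% = Hyamine 1622 control at 20 µM and 100% = untreated cell control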
ROMK primary = modulators of human ROMK potassium channel. P48048. Tet-inducible ROMK, thallium flux fluorescence; actives lie on both sides. B-score at 10 µM. hit rate 2% among 130,000. AID 1918;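 active means signal ratio slope over the read window, or its plate-corrected B-score, at least 3 SD from the plate mean, either direction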;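 further: B-score of the F/F0 ratio slope over 7 to 12 s after thallium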
Target sequence (P48048 whole entry, looked up): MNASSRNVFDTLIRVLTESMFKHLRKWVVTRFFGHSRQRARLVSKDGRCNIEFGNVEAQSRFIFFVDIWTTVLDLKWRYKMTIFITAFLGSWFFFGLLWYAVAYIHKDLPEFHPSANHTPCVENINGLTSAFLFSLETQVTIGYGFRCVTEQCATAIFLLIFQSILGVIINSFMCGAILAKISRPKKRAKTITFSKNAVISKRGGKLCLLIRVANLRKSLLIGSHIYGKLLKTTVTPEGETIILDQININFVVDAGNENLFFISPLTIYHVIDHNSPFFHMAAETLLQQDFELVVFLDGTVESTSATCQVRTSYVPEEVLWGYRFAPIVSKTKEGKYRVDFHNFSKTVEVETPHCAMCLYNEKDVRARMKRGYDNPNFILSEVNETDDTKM
Numbers without * were called inactive; . = no result given.

SMILES | Lmaj promast | p97 inhibitor | PTEN del growth | INS promoter inh | bCat KO growth | ROMK primary
Cn1nccc1C(=O)Oc1ccc(/C=N/NC(=O)c2ccccc2O)cc1 | -1 | 6 | . | 47 | . | 0.91
COc1ccc(OCC(=O)Nc2ccc(C)c(S(=O)(=O)N(C)C)c2)cc1 | -5 | -2 | . | 62 | . | -0.64
Fc1cccc(Nc2nc(-c3ccncc3)nc3ccccc23)c1 | 61* | 4 | 81 | 19 | 83 | .
CCOc1ccccc1NC(=O)CCC(=O)Nc1ccc2nc(N3CCN(C)CC3)cc(C)c2c1 | 74* | -4 | 95 | 3 | 97 | 0.18
CCOc1cc(S(=O)(=O)NCc2ccc3c(c2)OCO3)c(C)cc1C | 6 | -9 | 75 | -141 | 66 | .
CC(=O)c1ccccc1OC(=O)c1ccc([N+](=O)[O-])o1 | . | -3 | . | . | . | .
COc1ccc2nc(NC(=O)CNS(=O)(=O)c3cccs3)sc2c1 | 89* | 1 | 91 | 19 | 93 | 0.23
S=C(NCCSCc1ccc(Cl)cc1Cl)Nc1ccccc1 | 84* | 1 | 87 | 10 | 84 | .
C=C(CCC(=O)c1ccccc1)C(=O)c1ccccc1 | 100* | 0 | 0.5* | . | 0.4* | .
CCOc1ccc(C(=O)NC(C(=O)NCC2CCCO2)C(C)C)cc1 (stereo unspecified) | . | 6 | . | . | . | 0.19
CN(C)CCCN(C(=O)c1ccc(Br)s1)c1nc2cc3c(cc2s1)OCO3 | 75* | -1 | . | 25 | . | -0.24
Cc1ccc2cccc(S(=O)(=O)Nc3ccc4c(c3)OCO4)c2n1 | 96* | 2 | 80 | -91 | 87 | .
Brc1ccc2c(c1)C(c1ccc(N3CCOCC3)cc1)=NNC(c1cccs1)=N2 | 78* | 3 | 45 | 29 | 46 | .
CCOc1cc(CN2CCN(CCc3ccccc3)C(CCO)C2)ccc1OC (stereo unspecified) | 19 | 2 | . | . | . | 1.2
CSCCC(=O)Nc1nc(-c2ccccn2)cs1 | 88* | -1 | . | -36 | . | 0.86
COc1ccc(C(=O)NCC(=O)OCC(=O)NC2CCCC2)cc1 | -2 | -2 | . | 0 | . | 1.8
O=C(Cc1cccs1)N=Nc1c(O)[nH]c2ccccc12 | . | 8 | . | . | . | .
CCOC(=O)c1nn(-c2cccc(Cl)c2)c(C)c1C(C)=O | 1 | 0 | 99 | 92* | 95 | 1.2
CCn1ccc2cc(OC)ccc2c1=S | -3 | 1 | 78 | 3 | 84 | .
O=C(Nc1nc(-c2ccc(S(=O)(=O)N3CCCC3)cc2)cs1)c1ccco1 | 97* | 6 | 48 | -17 | 57 | .
COc1cccc(C2NC(=O)c3ccccc3O2)c1OCc1ccccc1F (stereo unspecified) | 84* | 0 | . | -27 | . | 0.025
Cn1c(CN2CCN(C(=O)c3ccccc3)CC2)nc2cc([N+](=O)[O-])ccc21 | 51* | 3 | 97 | 23 | 90 | -1.5
Cn1c(Cc2cccc3ccccc23)nnc1SCC(=O)N1CCN(c2ccccc2)CC1 | 58* | -3 | 73 | -67 | 73 | .
Clc1ccc2oc3c(Cl)ncnc3c2c1 | 31 | 6 | 14 | -80 | 3.0* | -1.4
CN(C)CCN=Cc1c(O)n(Cc2ccc3c(c2)OCO3)c(=O)c2ccccc12 | 74* | 3 | . | 29 | . | -0.17
SMILES | Lmaj promast | p97 inhibitor | PTEN del growth | INS promoter inh | bCat KO growth | ROMK primary
O=c1c2ccccc2n(CC(O)CN2CCCCC2)c2ccccc12 (stereo unspecified) | . | 6 | . | . | . | -0.025
Cc1ccc(CNC(=O)CCc2ccccc2)cc1 | -2 | 2 | . | . | . | 0.34
C/C(=N/NC(=O)CN1CCN(Cc2ccccc2)CC1)c1ccc([N+](=O)[O-])cc1 | . | 6 | . | . | . | .
O=C1CN(C(=O)CNCc2ccccc2)c2ccccc2N1 | . | 3 | . | . | . | .
Cc1cc(C)n(-c2nc3ccccc3nc2Nc2ccc3c(c2)OCO3)n1 | 27 | 0 | 86 | . | 89 | .
Cc1nn(Cc2ccccc2)c(C)c1NC(=O)CSc1nc2c(c(C(F)(F)F)n1)CCc1ccccc1-2 | 68* | -7 | 71 | -34 | 82 | 0.68
CCC(=O)NC(=S)Nc1ccc(NC(=O)CC)cc1 | -2 | -5 | 93 | 0 | 104 | 0.76
OCCN1CCN(Cc2cc(Cl)c3cccnc3c2O)CC1 | 100* | 5 | 9 | 16 | 9 | -0.066
COc1ccc(NC(=O)c2ccc(-c3ccccc3)cc2)cc1NS(=O)(=O)c1ccc(F)cc1 | 91* | 6 | 53 | 22 | 53 | 1.1
COc1cc(CNCCN2CCOCC2)ccc1OCc1c(Cl)cccc1Cl | 86* | -2 | 75 | -26 | 80 | .
CCCn1c(NC(=O)c2ccc(Cl)c(S(=O)(=O)N3CCCC3)c2)nc2ccccc21 | 72* | 3 | 9 | . | 8 | -0.5
Cc1ccc(-c2cc(C(=O)N/N=C/c3c(C)nn(-c4ccccc4)c3C)[nH]n2)cc1 | 71* | 9 | 15 | -10 | 14 | .
CN(/N=C/c1cc(Cl)cc(Cl)c1O)c1c(Cl)cccc1[N+](=O)[O-] | . | 8 | . | . | . | .
Cn1cc(CN2CCCC(C(=O)c3cccs3)C2)c(-c2cccc(Cl)c2)n1 (stereo unspecified) | 63* | -4 | . | . | . | -2
O=c1[nH]ncn1-c1ccccc1 | -6 | 3 | . | . | . | 0.47
CC1=C(C)CC(C(=O)Nc2cccc([N+](=O)[O-])c2)C(C(=O)O)C1 (stereo unspecified) | 67* | 8 | 91 | -25 | 105 | 0.73
C/C=C/C=N/Nc1nc(-c2ccc([N+](=O)[O-])cc2)cs1 | 9 | 2 | 99 | 31 | 82 | .
O=[N+]([O-])c1ccccc1/C=N/n1c(-c2cccnc2)n[nH]c1=S | 8 | 6 | 112 | 0 | 99 | .
CN1CCCN(S(=O)(=O)c2ccc(Cl)c(Cl)c2)CC1 | 82* | 0 | . | 22 | . | 0.97
Cc1ccccc1C(=O)N[C@H](C(=O)Nc1ccc(Cl)c(Cl)c1)C(C)C | 9 | 2 | 79 | -9 | 79 | .
Cc1cc2cc(C(c3nnnn3Cc3ccco3)N3CCc4ccccc4C3)c(=O)[nH]c2cc1C (stereo unspecified) | 91* | 4 | 73 | . | 60 | -0.59
Cc1ccc(NC(=O)c2cc3c(=O)oc4ccc(C)cc4c3s2)nc1 | . | 2 | . | . | . | .
O=C(CSC1=NCCN1)NC(c1ccccc1)c1ccccc1 | 94* | 3 | . | . | . | -1.1
Cc1nc2ccccn2c1C(=O)N/N=C/c1cc(C)n(-c2ccc(Cl)cc2)c1C | 12 | 2 | 80 | -42 | 80 | .
O=C(CSc1ccc2nnc(-c3ccc(Cl)cc3)n2n1)N1CCc2ccccc21 | 2 | -3 | 87 | . | 93 | .
COc1ccc(S(=O)(=O)N(CCCN2CCOCC2)Cc2cccc3ccccc23)cc1 | 99* | -3 | 93 | 17 | 94 | 0.25
O=C(CCc1ccc(O)c(O)c1)NNC(=S)Nc1ccc(Br)cc1Cl | -6 | -5 | . | . | . | 1.4
Cc1ccc2cc(CN(Cc3nnnn3C3CCCCC3)CC3CCCO3)c(=O)[nH]c2c1 (stereo unspecified) | 94* | -2 | 84 | -17 | 88 | .

From PubChem BioAssay
